Screens as filed in PubChem BioAssay.
Rows were chosen to be rich in hits. Some 2.2% of all compounds tested hit in one or more screens of this group.
FUS yeast rescue = qHTS for Suppressors of FUS Proteinopathy: Primary screen using FUS-linked yeast assay; S. cerevisiae FUS-expressing, growth rescue, OD600, 24 h; Potency, µM (titrated, usually from 76.6 µM), usual class: activators; hit rate 0.24% among 390,000; AID 1347120, 2019; further: nearly all actives have a fitted effect of over 55% in size
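Read-out: OD at 600 nm after 24hr at 30C, reporting rescue of FUS-induced yeast toxicity. Cells at OD 0.005 in galactose (2%) minimal medium; compounds tested in a dilution series; CP55940 titration from 92uM final as control.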
aSyn rescue = qHTS of alpha-syn Inhibitors | Yeast expressing alpha-synuclein, growth rescue, BacTiter-Glo, 24 h | Potency, µM (top dose mostly 46.1 µM), most hits filed as activators | hit rate 0.14% among 370,000 | AID 652106, 2013; further: nearly all actives have a fitted effect of over 65% in size
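Screening used galactose-induced yeast with toxic alpha-synuclein levels, exposed to compound for 24 hr at 30 deg C. Cell growth, read with BacTiter-Glo luminescence, gave the measured signal.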
Mito fusion act = qHTS Assay for Small Molecule Inhibitors of Mitochondrial Division or Activators of Mitochondrial Fusion; S. cerevisiae fusion-defective mutant growth rescue, CellTiterGlo 48 h; Potency, µM (top dose mostly 46.1 µM), hits mostly activators; hit rate 0.23% among 320,000; further: nearly all actives have a fitted effect of over 45% in size
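Compounds are tested for their ability to restore growth of mitochondrial fusion-defective yeast strains at non-permissive 37C in YPEG medium over 48 hours. Viability is quantified by luciferase luminescence.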
Abeta yeast res = qHTS for compounds that reverse cellular toxicity of Amyloid beta (A-beta) peptide in yeast: Primary Screen; Potency, µM (highest dose often 46.1 µM), hits mostly activators; yeast expressing A-beta42, growth rescue, OD600, 48 h; response scale: 0% DMSO, 100% iron-clioquinol control; hit rate 0.063% among 410,000; further: nearly all actives have a fitted effect of over 55% in size
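Yeast A-beta toxicity model in growth medium with pinned compounds, 48 h at 30 C; growth read as absorbance at 600 nm. Normalized to FeCl3/clioquinol equimolar mix (positive) and DMSO (negative).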
TDP43 rescue = qHTS of TDP-43 Inhibitors; TDP-43 expressing yeast growth rescue, BacTiter-Glo, 24 h; Potency, µM (series often up to 46.1 µM), usual class: activators; hit rate 1.8% among 410,000; AID 652104, 2013; further: nearly all actives have a fitted effect of over 50% in size
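Yeast cells expressing TDP-43 under galactose induction are exposed to compounds for 24 hr at 30 deg C. BacTiter-Glo luminescence measures growth, so protective compounds score as activators.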
Large screens that a line does not name were inactive; ! = not active in a repeat. The call rests on the fitted dose curve; in most records, active means well fitted curve in the direction sought with a large enough effect; inconclusive means small, poorly fitted or top-dose-only effect, or another doubt; inactive means no such curve, though single readings can be large; an effect the other way counts as inactive or inconclusive.

COC1C(C)OC(OC2CC(C)(O)Cc3cc4c(c(O)c32)C(=O)c2c(O)cc3c(c2C4=O)OC2OC3(C)C(O)C(N(C)C)C2O)C(OC)C1(C)OC (configuration not stated)	aSyn rescue inconclusive, TDP43 rescue 22µM (no result: FUS yeast rescue, Mito fusion act)
Cc1cc(C(=O)O)c(C)n1C1CC1	none
CC(C)[C@@]1(NC(=O)[C@@H]2C=C3c4cccc5[nH]cc(c45)C[C@H]3N(C)C2)O[C@@]2(O)[C@@H]3CCCN3C(=O)[C@H](Cc3ccccc3)N2C1=O	none (no result: FUS yeast rescue, aSyn rescue, Abeta yeast res, TDP43 rescue)
O=[N+]([O-])c1cccc(O)c1	TDP43 rescue inconclusive
O=c1c(-c2ccccc2)c(O)c2ccccc2n1-c1ccccc1	Mito fusion act inconclusive, TDP43 rescue 13µM
O=c1[nH]c(=O)n(Cc2ccc(F)cc2)c(O)c1C=Nc1ccc(Cl)cc1	none
CC(=O)[C@H]1CCC2C3CC[C@H]4C[C@H](O)CC[C@]4(C)C3CC[C@@]21C (some centres not stated)	Mito fusion act 5.2µM (no result: FUS yeast rescue, Abeta yeast res, TDP43 rescue)
Clc1ccccc1CN1CCN(c2ccccc2)CC1	none
CC(C)(C)C(O)C(Oc1ccc(Cl)cc1)n1cncn1 (configuration not stated)	aSyn rescue inconclusive, Mito fusion act 35.5µM, Abeta yeast res inconclusive, TDP43 rescue 2.51µM
CC1CCC(C)(NS(=O)(=O)OCC(Cl)(Cl)Cl)CC1 (configuration not stated)	TDP43 rescue 17.8µM
CCn1nc(/C=C/c2ccccc2)nc2c(=O)n(C)c(=O)nc1-2	TDP43 rescue 3.2µM
CC(=O)[C@H]1CC[C@H]2[C@@H]3CCC4=CC(=O)CC[C@]4(C)[C@H]3CC[C@]12C	Mito fusion act 18µM!, TDP43 rescue 35µM
COC(=O)[C@@H]1N=C(c2ccc(OC)cc2)O[C@]12C(=O)N(Cc1ccc(OC)cc1)c1ccccc12	FUS yeast rescue 14.1µM (no result: Mito fusion act)
CC(C)(C)n1nnnc1C(c1cc2ccccc2o1)N1CCC2(CC1)C(=O)NCN2c1ccccc1 (configuration not stated)	FUS yeast rescue inconclusive (no result: Mito fusion act)
O=[N+]([O-])c1ccc2c(c1)Cc1cc(O)ccc1-2	TDP43 rescue 3.5µM (no result: FUS yeast rescue, Mito fusion act)
O=C1NC(=O)C(=Cc2ccccc2OCCOc2ccc([N+](=O)[O-])cc2)C(=O)N1	none
CC(C(=O)c1ccc(Cl)cc1Cl)n1cncn1 (configuration not stated)	none
CC(C)[C@@]1(NC(=O)[C@@H]2C[C@@H]3c4cccc5[nH]cc(c45)C[C@H]3N(C)C2)O[C@@]2(O)[C@@H]3CCCN3C(=O)[C@H](Cc3ccccc3)N2C1=O	FUS yeast rescue inconclusive, Mito fusion act 23µM!
Brc1c(Br)c(Br)c2n[nH]nc2c1Br	Mito fusion act 4.6µM (no result: FUS yeast rescue, Abeta yeast res, TDP43 rescue)
Oc1ccc(Cl)cc1Cc1ccccc1	TDP43 rescue 14µM (no result: Mito fusion act)
Nc1cccc(N=Cc2c(O)n(Cc3ccc(F)cc3)c(=O)[nH]c2=O)c1	FUS yeast rescue 11.2µM
C[C@H]1COC(=O)[C@@H](Cc2ccc(F)cc2)CC/C=C/C[C@H](CC(=O)N(CCO)Cc2ccccc2)C(=O)N1	aSyn rescue inconclusive (no result: Mito fusion act)
Cc1cccn2c(=O)c3c(nc12)N1CCC(Cc2ccccc2)CC1C1(C3)C(=O)N(C)C(=O)N(C)C1=O (configuration not stated)	Mito fusion act 18µM
CC(C)(Oc1ccc(Cl)cc1)C(=O)OCC(=O)N1CCN(c2ccccc2)CC1	TDP43 rescue 14µM
Cc1ccccc1C(=O)NNC(=S)NC(=O)COc1ccccc1	aSyn rescue 3.16µM
CC[C@@]1(O)C(=O)OCc2c1cc1n(c2=O)Cc2cc3ccccc3nc2-1	Mito fusion act 13µM! (no result: FUS yeast rescue, Abeta yeast res, TDP43 rescue)
CC[C@@]1(O)C(=O)OCc2c1cc1n(c2=O)Cc2cc3c(NC(=O)CN)cccc3nc2-1	none
c1ccc(C(c2ccccc2)c2cccnc2)cc1	FUS yeast rescue inconclusive, aSyn rescue inconclusive (no result: Mito fusion act)
C[C@@H]1CCC2[C@@H](C)C(=O)O[C@@H]3OC4(C)CCC1[C@@]23OO4 (some centres not stated)	TDP43 rescue 7.94µM (no result: Mito fusion act)
Cc1nc(-c2cccc(CN(C)C(=O)Oc3ccc([N+](=O)[O-])cc3)c2)no1	TDP43 rescue 12.6µM (no result: Mito fusion act)
CCC1=Nc2cc(C(=O)N3CCC4(CC3)OCCO4)ccc2Sc2ccc(Br)cc21	Mito fusion act 17.8µM
C[C@H](CCC(=O)O)[C@H]1CC[C@H]2[C@@H]3CC[C@@H]4C[C@H](O)CC[C@]4(C)[C@H]3CC[C@]12C	aSyn rescue 5µM
Cc1ccc(NC(=O)C2CCN(C(=O)c3cnn(-c4ccccc4)c3-n3cccc3)CC2)cc1Cl	TDP43 rescue 35.5µM (no result: aSyn rescue, Mito fusion act)
Nc1c(C(=O)OC2CCCCC2)c2nc3ccccc3nc2n1CC1CCCO1 (configuration not stated)	TDP43 rescue 28µM
C[C@@H]1CN([C@@H](C)CO)C(=O)CCCn2nncc2CO[C@@H]1CN(C)C(=O)Nc1ccc(N2CCCCC2)cc1	none (no result: Mito fusion act)
CC1=CC2OC3CC4OC(=O)C=CC=CC(=O)OCCC(C)C(O)C(=O)OCC2(CC1O)C4(C)C31CO1 (configuration not stated)	aSyn rescue inconclusive, TDP43 rescue 12.6µM (no result: FUS yeast rescue, Mito fusion act)
CC(C)(O)[C@@H]1C2OC(=O)[C@@H]1[C@]1(O)C[C@H]3O[C@]34C(=O)O[C@H]2[C@]14C (tested in a mixture with another compound)	none (no result: FUS yeast rescue, Abeta yeast res, TDP43 rescue)
Nc1ccc(N=Nc2ccccc2)cc1	none
Cc1cccc(NC(=O)COC(=O)c2cc(C)n(C3CC3)c2C)c1	TDP43 rescue 35.5µM
C=CCN1CC[C@]23c4c5ccc(O)c4O[C@@H]2/C(=N/N=C2\CC[C@@]4(O)C6Cc7ccc(O)c8c7[C@@]4(CCN6CC=C)[C@@H]2O8)CC[C@@]3(O)C1C5	Mito fusion act inconclusive (no result: FUS yeast rescue, Abeta yeast res, TDP43 rescue)
CCN(CC)P(=O)(Nc1ccc([N+](=O)[O-])cc1)c1c(C)nn(CCC#N)c1NC(=O)c1ccc(Cl)cc1Cl (configuration not stated)	none
C[C@]12CC[C@H](O)C[C@@H]1CC[C@@H]1[C@@H]2CC[C@]2(C)[C@@H](C(=O)O)C[C@@H]12	TDP43 rescue inconclusive
Oc1ccc(Cl)cc1Cc1cc(Cl)ccc1O	Abeta yeast res inconclusive, TDP43 rescue inconclusive
O=C(Cn1c(=O)oc2ccccc21)NCCc1ccccc1	none
C=CCN1CCc2cccc3c2[C@H]1Cc1ccc(O)c(O)c1-3	Mito fusion act 4.11µM! (no result: TDP43 rescue)
O=C(NC1CCCCCC1)c1ccc[nH]c1=S	TDP43 rescue inconclusive
CCOc1ccc(N2CC(c3nc4ccccc4n3CCC3CCCCC3)CC2=O)cc1 (configuration not stated)	TDP43 rescue 25.1µM (no result: aSyn rescue, Mito fusion act)
O=C(O)COc1ccccc1	none
Cc1ccc(NC(=O)CN2C(=O)CN=C(c3ccccc3)c3cc(Cl)ccc32)cc1	FUS yeast rescue inconclusive, aSyn rescue inconclusive, TDP43 rescue 14.1µM
CCC(=NCCCn1ccnc1)c1c(O)n(Cc2ccccc2)c(=O)[nH]c1=O	TDP43 rescue 31.6µM
COc1cc2nc(N3CCCN(C)CC3)nc(N(C)C3CCN(C)CC3)c2cc1OC	none (no result: FUS yeast rescue, Mito fusion act, Abeta yeast res, TDP43 rescue)
CCC(=NC(C)c1ccccc1)c1c(O)n(C)c(=O)n(C)c1=O (configuration not stated)	TDP43 rescue inconclusive
